The source of these data is PubChem BioAssay (NCI).

About 83,000 compounds went through this panel and 20% of them were active in at least one assay; those are over-represented in the sample as a whole.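 96-well plates, one dose, 48 hours. Percent growth reported; active if below 10.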 Values without a mark were called inactive. Activity calls are given as the source filed them.

For this test, the system named is HL-60(TB) leukemia. Description: NCI-60 one-dose screen, 48 h (100 = growth as untreated, 0 = no growth, -100 = all killed). The conditions noted are these: 10 µM unless noted.
On to `CCOC(=O)c1cnn(-c2nc(-c3ccc(F)cc3)c(C#N)c(N3CCOCC3)n2)c1N`, for which the growth is 93.1%.
The value for `C#C[C@]1(O)CCC2C3CCc4cc(OC5CCCC5)ccc4C3CC[C@@]21C` (stereo not given in full) was 77%; that for `c1cnc2[nH]cc(-c3nc(-c4ccsc4)cs3)c2c1` was 104%; that for `COc1cc(/C=C2\C(=O)Nc3ccc(Br)cc32)cc(OC)c1OC` was 73.5%.
Then `CCOC(=O)c1c(Cl)c2c(n1Cc1cc(OC)cc(OC)c1)-c1oncc1CCC2`, with 0.728% (active); and `COc1ccc(N2CCN(CC(=O)N3CCN(c4nnc(-c5ccccc5)c(-c5ccccc5)n4)CC3)CC2)cc1`, with -36.3% (active).
As for `COc1cccc(/C=C\C(=O)c2ccccc2)c1`, the growth was 43.9%.
The value for `CN1CCN(c2nc(NCCNc3ccnc4cc(Cl)ccc34)c3ccccc3n2)CC1` was -63.3% (active); that for `c1ccc(CO[C@H]2CO[C@H]3[C@@H]2OC[C@@H]3Oc2ccc(Nc3ncnc4ccsc34)cc2)cc1` was 75.7%; that for `O=C(Nc1cccc2ccccc12)c1cc2c(cc1Br)OCO2` was 75.9%.
As for `O=C1Nc2ccc(Cl)cc2/C1=C/c1ccc[nH]1`, the growth was 102%.
The value for `COc1ccc(/C=C2\Oc3cc(OCCCCCN4CCCCC4)ccc3C2=O)cc1OC` was 97.8%; that for `O=C1Nc2c(ccc(Cl)c2Cl)/C1=C/c1ccc([N+](=O)[O-])cc1` was 74.1%; that for `CCCCn1c(=O)c(-c2cc(-c3ccc(Cl)cc3)nc(-c3ccc(Cl)cc3)c2)cc2ccc(Cl)cc21` was 100%.
Then `C#CCSc1nnnn1-c1ccc(Br)c(C)c1`, with 88.4%.
The value for `O=[N+]([O-])c1ccc(N2c3ccncc3Sc3ccncc32)cc1` was 102%; that for `O=C(NC1CCN(Cc2ccccc2)CC1)c1cc(C(=O)NC2CCN(Cc3ccccc3)CC2)cc(C(=O)NC2CCN(Cc3ccccc3)CC2)c1` was 64.3%; that for `CC(N)C(=O)NNc1n[nH]c(=S)n1N` (stereo not given) was 101%.
In the case of `COC1OCC(O)C(O)C1O` (stereo not given), the growth is 102%.
The value for `CCCCCC(=O)O[C@]1(C(C)=O)CCC2C3CCC4=CC(=O)CC[C@]4(C)C3CC[C@@]21C` (stereo not given in full) was -43.2% (active); that for `COC(=O)[C@]12CC[C@@H](C)[C@H](C)[C@@H]1C1=CC[C@@H]3[C@@]4(C)C=C(O)C(=O)C(C)=C4CC[C@@]3(C)[C@]1(C)CC2` was 4.09% (active).
Then `CCCCc1ccc(NC(=O)N(CCCl)N=O)cc1`, with 98.8%; and `COc1ccc(Cn2nc(-c3ccccc3)c3c2CCc2cnoc2-3)cc1`, with 69.4%.
Turning to `O=S(=O)(O)c1ccc(F)cc1`, the growth is 93.8%.
The value for `C=C(C)[C@@H]1CC[C@]2(CNCCO)CC[C@]3(C)[C@H](CC[C@@H]4[C@@]5(C)CCC(N)[C@@](C)(CO)[C@@H]5CC[C@]43C)[C@@H]12` (stereo not given in full) was -63.7% (active); that for `C#C[C@@]1(O)[C@@H](CO)O[C@@H](n2cc(Br)c3c(N)ncnc32)[C@@H]1O` was -62.5% (active); that for `C/C=C(\C)C(=O)N[C@H]1[C@@H](OC(C)=O)C[C@]2(C)C3CC[C@@]4(C)C(CC[C@@H]4C(C)N(C)C)C3CCC2[C@H]1O` (stereo not given in full) was 70.5%.
The value for `C[C@@H]1CC2C3CCC4=CC(=O)C=C[C@]4(C)[C@@]3(Cl)[C@@H](O)C[C@]2(C)[C@@]1(OC(=O)c1ccco1)C(=O)CCl` (stereo not given in full) was 78.2%; that for `N#CC1=C(/N=C/c2ccccc2)Oc2c(ccc3ccccc23)C1c1ccc([N+](=O)[O-])cc1` (stereo not given) was 99.1%.
The value for `NC(=O)OCCO` was 106%; that for `C#Cc1cccc(NC(=O)C2CCCCN2C(=O)CCl)c1` (stereo not given) was -31.6% [8.25 µM] (active).
As to `COc1ccc(/C(C)=C(\c2ccc(Cl)cc2)c2ccc(OCCN3CCCC3)cc2)cc1`, the growth was 37.9%.
The value for `COc1ccc2nc3ccccc3c(NCc3ccc(Cl)cc3)c2c1` was -64.5% (active).
The value for `O=C(Cn1cc(COc2ncnc3c2cnn3-c2ccccc2)nn1)Nc1ccccn1` was 105%; that for `CCCCCCN(CCCCCC)CCC(=O)Nc1ccc(S(=O)(=O)c2ccc(NC(=O)CCN(CCCCCC)CCCCCC)cc2)cc1` was 80%.
The value for `NC(=O)c1c(NC(=O)COC(=O)Cc2ccccc2F)sc2c1CCC2` was 135%.
As for `CCN(CCO)CCNc1ccc(C)c2sc3cc(OC)ccc3c(=O)c12`, the growth is 67.5%.
The value for `Oc1ccc(Cl)cc1CNc1nc2ccccc2[nH]1` was -56.6% (active); that for `COc1cc(/C=N/N(C)C)ccc1O` was 86.5%.
The value for `c1ccc(Nc2ccccn2)cc1` was 64.9%.
